HepG2 viability = qHTS for Inhibitors of TGF-b: Cytotox Counterscreen; HepG2 CAGA-GFP viability, ATP luminescence, 18 h; 410,000 tested, 0.76% active; Potency, µM (doses to about 46.1 µM), inactives show at the highest dose activity change, negative = cytotoxicity, usual class: cytotoxic; also: potency is read from the fitted curve at half-maximal effect
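CellTiter-Glo luminescence gave cytotoxicity after 18 hours at 37 degrees C. The cells were HepG2 CAGA-GFP in 1% FBS DMEM, stimulated with 500 pg/mL TGF-beta after compound addition. %Activity was normalised to no-cell wells (complete cell-killing) and DMSO (no toxicity), and curves were fitted and classified.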
ATXN viability = Viability Counterscreen for Primary qHTS for Inhibitors of ATXN expression. Potency, µM (doses to about 56.7 µM), hits mostly cytotoxic. S2 cells (HEK-293 line with an ATXN2-luciferase reporter) viability, CellTiter-Fluor protease fluorescence, 24 h. AID 651635, 2014. 400,000 tested, 0.49% active; also: potency is read from the fitted curve at half-maximal effect; nearly all actives have a fitted effect of over 40% in size
ATXN2 expr inh = Primary qHTS for Inhibitors of ATXN expression | HEK-293 ATXN2-luciferase reporter, luminescence, 24 h | Potency, µM (top dose mostly 57 µM), for the others: at the highest dose activity change, negative = inhibition, hits mostly inhibitors | 360,000 tested, 0.72% active | AID 1745845, 2022; also: potency is read from the fitted curve at half-maximal effect; % is scaled to controls: 0 for no effect and ±100 for the full control effect; nearly all actives have a fitted effect of over 55% in size
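ATXN2-luciferase reporter cells (luciferase flanked by upstream and downstream ATXN2 gene portions) were treated 24 h at 37 °C with compounds at up to 57 uM. SteadyGlo luminescence gave expression; GF-AFC fluorescence gave viability.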
D3 antag = qHTS of D3 Dopamine Receptor Antagonist: qHTS. D(3) dopamine receptor (Homo sapiens), P35462. D3R cells, DiscoveRx beta-arrestin luminescence, antagonist mode; stronger effect = lower value. max response, negative = inhibition, %. 360,000 tested, 2.5% active; in the data active = max response below about -50%; inconclusive = no clear call, values can overlap the other calls; also: % is scaled to controls: 0 for no effect and ±100 for the full control effect
Target sequence (P35462 whole entry, looked up): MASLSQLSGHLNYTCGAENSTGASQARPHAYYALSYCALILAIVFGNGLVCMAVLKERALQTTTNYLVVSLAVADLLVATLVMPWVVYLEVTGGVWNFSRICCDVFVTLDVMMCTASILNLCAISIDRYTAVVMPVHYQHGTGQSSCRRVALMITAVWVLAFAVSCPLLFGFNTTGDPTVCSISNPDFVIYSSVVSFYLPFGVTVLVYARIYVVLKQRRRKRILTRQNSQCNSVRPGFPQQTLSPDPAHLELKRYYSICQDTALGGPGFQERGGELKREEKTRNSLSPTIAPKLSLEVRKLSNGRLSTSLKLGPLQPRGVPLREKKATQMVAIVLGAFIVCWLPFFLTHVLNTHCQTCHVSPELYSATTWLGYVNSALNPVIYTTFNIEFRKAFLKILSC
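Cells plated overnight at 1500 cells/well, then exposed to library compounds with dopamine controls for 90 minutes at 37 degrees C. DiscoveRx reagent added for 30–60 minutes at room temperature; luminescence read, quantitative HTS format.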
DRD3 agonist = qHTS of D3 Dopamine Receptor Agonist: qHTS | 410,000 tested, 0.58% active | max activation, % | D(3) dopamine receptor (Homo sapiens), P35462 | D3R DiscoveRx beta-arrestin cells, luminescence, 90 min; in the data active = max activation above about 30%; also: 0% is about no effect
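Cells at 1500/well, incubated overnight, then treated with pinned compounds (dopamine as control) for 90 min at 37 degrees C. DiscoveRx reagent added for 30 - 60 minutes at room temperature; luminescence read.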
TGFb SMAD3 inh = qHTS for Inhibitors of TGF-b | AID 588855, 2011 | HepG2 CAGA-GFP TGF-b/SMAD3 reporter, GFP fluorescence, 18 h; TGF-beta stimulated, 500 pg/mL final | 410,000 tested, 1.2% active | Potency, µM (highest dose often 46.1 µM), for the others: at the highest dose activity, negative = inhibition, hits mostly inhibitors; also: potency is read from the fitted curve at half-maximal effect; % is scaled to controls: 0 for no effect and ±100 for the full control effect; nearly all actives have a fitted effect of over 65% in size
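Inhibition was scored as loss of TGF-beta-induced (500 pg/mL final, 18 hours, 37 degrees C) GFP in HEPG2 cells carrying a CAGA-GFP reporter, in DMEM with 1% FBS. Well GFP was summed per cell; Activity was normalised to unstimulated and stimulated DMSO wells, then concentration-response fitting.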
Numbers without * were called inactive; i = inactive; u = inconclusive; x = not tested or not shown; ! = not confirmed by another sample. The list is not random: actives were taken first. Their share in the collection is about 4.7%. Unless noted, calls follow the shape of the dose curve; as a rule, active = well fitted curve in the direction sought with a large enough effect; inconclusive = small, poorly fitted or top-dose-only effect, or another doubt; inactive = no such curve, though single readings can be large; an effect the other way counts as inactive or inconclusive.

SMILES	HepG2 viability	ATXN viability	ATXN2 expr inh	D3 antag	DRD3 agonist	TGFb SMAD3 inh
CCOc1ccc(C(=O)/C=C/Nc2ccc(S(=O)(=O)N=C(N)N)cc2)cc1	-5%	u	-17%	-4	0	20µM*
C[N+]1(C)CCC[C@H]1C(=O)[O-]	x	i	x	x	x	x
CC(=O)c1ccccc1C(=O)NCC1Cc2cccc(-c3cccnc3)c2O1 (stereo unspecified)	x	i	x	x	x	x
Cc1cc(C)cc(OCC2CNC(=O)O2)c1 (stereo unspecified)	7%	i	18%	14	83*!	-6%
Cc1ccc2c(c1)N(C(=O)CCC(=O)NCc1ccccc1Cl)CC(C)O2 (stereo unspecified)	-15%	i	-4%	x	-6	-23%
CCCCc1ccc(NC(=O)N2CCN(c3cc(C)nc4ccccc34)CC2)c(C)c1	-23%	u	18µM*	2	3	u
COc1ccc(Br)cc1/C=C/C(=O)Nc1ccc(C)cc1	-17%	i	1%	-75*	-32	u
CCCOc1cccc(C(=O)Nc2cc(-c3nc4ccccc4[nH]3)ccc2C)c1	-29%	20µM*	u	x	7	u
COc1ccc(NC(=O)c2ccc3[nH]c(C)c(C)c3c2)c(OC)c1	-5%	i	13%	-53*	-17	0%
Cc1ccc(C)c(C(=O)CSc2nnnn2C(C)C)c1	-14%	i	21%	-1	-3	-2%
Brc1ccccc1CN1CCN(Cc2c[nH]c3ccccc23)CC1	-168%	u	u	-80*	-14	u
COc1cccc(C(=O)NC2CC3CCCC(C2)N3CC(=O)Nc2ccccc2)c1 (stereo unspecified)	-6%	i	-12%	-59*	-3	1%
O=C(Nc1cccc(S(=O)(=O)Nc2ccc(Cl)cc2)c1)c1ccc(Cl)nc1	-41%	u	u	-6	0	14µM*
Cc1nn(-c2ccccn2)c2c1C(c1ccccc1Cl)C1=C(N2)c2ccccc2C1=O (stereo unspecified)	-1%	2.2µM*	u	21	4	-4%
CCOC(=O)c1c(C)[nH]c(C(=O)CSc2nnc(-c3ccncc3)n2CC)c1C	-9%	i	-8%	38	9	u
CCc1ccc2nc(N(CCN(CC)CC)C(=O)c3cccs3)sc2c1	-50%	i	-13%	x	-19	-13%
CCN(CC)/[N+]([O-])=N/Oc1ccc([N+](=O)[O-])cc1[N+](=O)[O-]	-13%	x	x	x	x	0%
CC(=O)NCC1(c2ccccc2)CCN(CCCC(=O)c2ccc(F)cc2)CC1	-7%	i	x	-116*	-8	1%
O=C(Nc1ccc(Cl)c(C(F)(F)F)c1)c1ccncc1	-15%	i	-25%	-24	-10	0%
Clc1cccc[n+]1CCc1ccccc1	-2%	x	x	x	x	-20%
c1ccc(Cn2nnnc2C(c2ccccc2)N2CCN(Cc3ccncc3)CC2)cc1 (stereo unspecified)	-11%	x	x	x	x	-1%
CCn1nc(C)c(C(=O)Nc2cc(Oc3cc(C)cc(C)c3)cc([N+](=O)[O-])c2)c1C	-46%	i	-25%	-8	1	14µM*
COc1ccc(N=Cc2cc(Cc3ccccc3Cl)cc([N+](=O)[O-])c2O)cc1OC	-9%	i	x	-96*	-15	u
COc1ccc(-n2nnnc2C(c2cccs2)N2CCN(C/C=C/c3ccccc3)CC2)cc1 (stereo unspecified)	-20%	i	-6%	-60*	-23	u
CCN1C(=NCCc2ccccn2)N[C@@H](c2cccc(C(F)(F)F)c2)C(C(=O)OC)=C1C	-3%	i	-9%	-53*	-37	10%
SMILES	HepG2 viability	ATXN viability	ATXN2 expr inh	D3 antag	DRD3 agonist	TGFb SMAD3 inh
CCN1CCN(C(=O)c2ccc3c(c2)N(Cc2ccccc2F)C(=O)c2ccccc2S3(=O)=O)CC1	5%	i	6%	-61*	-18	0%
COc1cccc(C(=O)Nc2nc(SCc3ccc(Cl)cc3)n[nH]2)c1	16µM*	i	20%	2	-7	0%
CN(Cc1ccccc1)C(=O)c1ccc2c(c1)N(Cc1ccc(Cl)cc1)C(=O)c1ccccc1S2=O (stereo unspecified)	4%	i	9%	x	-4	0%
CC(=O)Nc1cc2c(cc1Cl)-c1ccccc1C2	8%	i	28%	16	-12	-3%
CC(=O)[C@H]1[C@@H]2C(=O)N(c3cccc(Cl)c3)C(=O)[C@@H]2[C@H]2c3ccccc3C=CN21	0%	i	14%	-22	-8	-4%
CC(O)CN(CCN(CC(C)O)CC(C)O)CC(C)O (stereo unspecified)	x	i	18%	x	-6	x
CCN1CCN(C(=S)c2ccc(Cl)c(Cl)c2)CC1	-9%	i	-7%	-51*	-5	-29%
NC(N)=N/N=C/c1ccccc1	11%	u	-24%	u	-8	11%
CCOC(=O)N1CCN(C2=C(NS(=O)(=O)c3ccc(Br)cc3)C(=O)c3ccccc3C2=O)CC1	-81%	u	x	-13	6	u
CC(C)/C=C/CN1CCN(CCCc2ccccc2)C(CCO)C1 (stereo unspecified)	-22%	i	-2%	-63*	-17	6%
Brc1cccc(OCCN2CCOCC2)c1	-1%	u	x	u	8	-1%
O=C(O)CN(CC(=O)O)CC1=CC2C(=CC1=O)Oc1cc(O)c(CN(CC(=O)O)CC(=O)O)cc1C21OC(=O)c2ccccc21 (stereo unspecified)	x	x	x	x	2	x
COc1ccc(CCNC(=O)c2c(O)c3c([nH]c2=O)CCCC3)cc1	5%	i	-25%	-126*	2	-6%
Cc1cnc(C)c(-c2cc(F)cc3c2OC(CNC(=O)c2cc(Cl)ccc2F)C3)n1 (stereo unspecified)	x	i	x	x	x	x
CN(C)CCNc1oc(COc2ccc(-c3ccccc3)cc2)nc1C#N	11µM*	u	u	-20	-20	u
CCOC(=O)C1(CCOc2ccccc2)CCN(Cc2ccc(NC(C)=O)cc2)CC1	-14%	i	-24%	-18	-23	12%
CSc1nnc(NC(=O)c2nc(S(=O)(=O)Cc3cccc(C)c3)ncc2Cl)s1	-76%	22µM*	28µM*	-54*	-2	u
OCCCNc1ncnc2sc3c(c12)CCN(Cc1ccccc1)C3	-10%	i	x	-8	-3	3%

High-throughput results (PubChem BioAssay)
